Screens: PubChem, National Center for Advancing Translational Sciences (NCATS)
This is a sample that favours compounds with a hit; in the whole collection about 3.5% have one here.
Sm TGR block: blocks Schistosoma mansoni thioredoxin glutathione reductase; purified TGR, DTNB reduction, TNB absorbance 405 nm; Potency, µM (titrated, usually from 114 µM), for inactives: at the highest dose activity change, negative = inhibition, most hits filed as inhibitors; actives 3% (n = 360,000); AID 485364; note: % is set by controls: 0 for no effect and ±100 for the full control effect; nearly all actives have a fitted effect of over 60% in size
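TGR 20 nM + NADPH 100 uM (dispensed conc.), cpd preinc 15 min RT; start with NADPH (500 uM addition) then DTNB (15 mM addition). Kinetic TNB absorbance, 405 nm filter. Four-parameter Hill fit across titration.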
TbPYK inhibitor: blocks Trypanosoma brucei pyruvate kinase | Q57TT1 | TbPYK enzyme, Kinase-Glo Plus ATP luminescence, 45 min | Potency, µM (doses to about 76.8 µM), for inactives: at the top dose activity, negative = inhibition, actives largely listed as inhibitors | actives 0.12% (n = 410,000) | AID 624173; note: % is set by controls: 0 for no effect and ±100 for the full control effect; nearly all actives have a fitted effect of over 50% in size
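ADP (130 uM final) triggers the TbPYK reaction after compound addition; incubation is 45 min at room temperature. Kinase-Glo Plus is then added and luminescence imaged. Normalized data are fitted to concentration-effect curves.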
FBPA Giardia inh: inhibitors of Giardia lamblia fructose-1,6-bisphosphate aldolase | A8B2U2 | purified Giardia FBPA | Potency, µM (titrated, usually from 59.6 µM), for the others: top-dose activity, negative = inhibition, most hits filed as inhibitors | actives 0.71% (n = 290,000); note: % is set by controls: 0 for no effect and ±100 for the full control effect; nearly all actives have a fitted effect of over 55% in size
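40 nM FBPA preincubated 10 min at RT with compound (up to 57.5 uM final), then substrate plus GAPDH/TPI/NAD/arsenate coupling and diaphorase/resazurin added. Fluorescence read after 20 min at RT, 525/598 nm.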
LmPK inh: inhibitors of Leishmania mexicana pyruvate kinase. purified LmPK, Kinase-Glo ATP luminescence, 1 h. Potency, µM (titrated, usually from 57.5 µM), inactives show at the top dose activity change, negative = inhibition, most hits filed as inhibitors. actives 0.37% (n = 290,000); note: % is set by controls: 0 for no effect and ±100 for the full control effect
Target sequence (Q27686 whole entry, looked up): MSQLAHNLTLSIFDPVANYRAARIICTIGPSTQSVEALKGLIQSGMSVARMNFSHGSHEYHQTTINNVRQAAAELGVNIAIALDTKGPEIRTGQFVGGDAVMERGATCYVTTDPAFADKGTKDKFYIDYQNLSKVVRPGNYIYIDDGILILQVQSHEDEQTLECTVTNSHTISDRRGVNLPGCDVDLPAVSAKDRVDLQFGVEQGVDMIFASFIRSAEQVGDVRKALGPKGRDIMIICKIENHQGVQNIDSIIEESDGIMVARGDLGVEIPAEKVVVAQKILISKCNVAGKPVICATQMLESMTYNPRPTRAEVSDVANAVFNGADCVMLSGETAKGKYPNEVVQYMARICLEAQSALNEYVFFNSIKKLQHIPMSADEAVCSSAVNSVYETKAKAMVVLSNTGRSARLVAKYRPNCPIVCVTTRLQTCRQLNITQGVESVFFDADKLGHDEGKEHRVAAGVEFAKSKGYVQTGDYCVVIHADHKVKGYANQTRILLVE
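ATP generated from ADP (0.1 mM) and PEP (0.5 mM) by 0.1 nM LmPK over 1 h at room temperature (pH 7.2 imidazole buffer) was detected by coupled luciferase luminescence. Values were normalized to uninhibited and no-enzyme wells.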
NS1 function inh: influenza NS1 inhibition | Potency, µM (highest dose often 46.1 µM), inactives show at the top dose activity, positive = more growth | actives 0.4% (n = 270,000); calls by dose curve; note: actives are rising curves; nearly all actives have a fitted effect of over 50% in size
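Compounds were scored for reversing the slow growth caused by influenza A NS1 in S. cerevisiae, measured by optical density at 600 nm. Assay medium contained 2% galactose at pH 6.0; NS1-free yeast of the same strain were the positive control.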
RE007 growth inh: less growth of the S. pombe RE007 Vpr strain. S. pombe RE007 Vpr strain, BacTiter-Glo ATP luminescence, 24 h. Potency, µM (titrated, usually from 92.2 µM), for the others: top-dose activity change, negative = less growth, hits mostly inhibitors. actives 0.21% (n = 360,000). AID 651644; active = well fitted falling curve with a large enough effect; inconclusive = small, poorly fitted or top-dose-only effect; inactive = no such curve, though single readings can be large or run the other way; note: % is set by controls: 0 for no effect and ±100 for the full control effect; nearly all actives have a fitted effect of over 50% in size
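Fission yeast strain RE007, carrying one chromosomally integrated HIV-1 vpr copy, was seeded at OD 0.01 in PMG+AL medium with 23 nL pinned compound. After 24 h at 30 °C and 99% humidity, viability was read by BacTiter-Glo luminescence.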
Active calls of the source: *; [ ] = dose if it differs, or a comment. Unless noted, calls come from the whole dose curve; as a rule, active = well fitted curve in the direction sought with a large enough effect; inconclusive = small, poorly fitted or top-dose-only effect, or another doubt; inactive = no such curve, though single readings can be large; an effect the other way counts as inactive or inconclusive. Potency is the fitted concentration of half-maximal effect.

`CCC(=O)N(CCC(c1ccccc1)c1ccco1)Cc1cccs1` (stereo not drawn) gave Sm TGR block 14.1µM*, TbPYK inhibitor -10.1%, FBPA Giardia inh 7.4%, LmPK inh -3.6%, NS1 function inh 6.8% and RE007 growth inh -7.1%.
Screening O=C1CCCC2[C@@H]3CCC[N@+]4([O-])CCC[C@H](CN12)C34 (stereo partly drawn) returned FBPA Giardia inh -1.3%.
`c1ccc(CSc2nc3ccccc3[nH]2)cc1` gave Sm TGR block 0.0%, TbPYK inhibitor 1.6%, FBPA Giardia inh -1.3%, LmPK inh inconclusive, NS1 function inh -3.3% and RE007 growth inh -25.5%.
For O=C(CCn1c(=O)sc2ccccc21)Nc1cccnc1 the results were Sm TGR block 50.1µM*, TbPYK inhibitor 6.8%, FBPA Giardia inh -4.7%, LmPK inh 0.4%, NS1 function inh -0.9% and RE007 growth inh 9.6%.
For CCC(Sc1nnc2c3ccccc3n(CC)c2n1)C(=O)Nc1ccc(NC(C)=O)cc1 (stereo not drawn) the results were Sm TGR block -0.8% and TbPYK inhibitor 0.9%.
COc1cc(NS(=O)(=O)c2ccc(NC(=O)c3ccc(C(C)=O)cc3)cc2)nc(OC)n1 was read as Sm TGR block 0.4% and TbPYK inhibitor -0.5%.
`O=C1NC(=S)N(c2ccc(F)cc2)C(=O)/C1=C/c1ccco1` gave Sm TGR block 31.6µM*, FBPA Giardia inh inconclusive, LmPK inh -3.4% and NS1 function inh inconclusive.
CCCCn1c(O)c(C(C)=NCCN2CCCCC2)c(=O)[nH]c1=O was read as Sm TGR block inconclusive, TbPYK inhibitor 1.4%, FBPA Giardia inh -1.2%, LmPK inh -5.2%, NS1 function inh -5.6% and RE007 growth inh 3.8%.
Screening CCN(CC)C(=O)Cn1ncc2c([nH]c3ccc(C)cc32)c1=O returned Sm TGR block 3.1% and TbPYK inhibitor -3.0%.
`Cc1ccc(CNC(=O)c2ccc(CSCc3ccc(Cl)cc3)o2)cc1` gave Sm TGR block 39.8µM* and TbPYK inhibitor 0.6%.
For CCCCN1C(=O)NC(=O)/C(=C/c2cnc(SC)nc2)C1=O the results were Sm TGR block 7.08µM*, TbPYK inhibitor inconclusive, FBPA Giardia inh -5.2%, LmPK inh 12.0%, NS1 function inh 9.8% and RE007 growth inh -17.9%.
For O=C1CSc2ccc(S(=O)(=O)CCC(=O)NC3CCCCC3)cc2N1 the results were Sm TGR block 22.4µM*, TbPYK inhibitor -2.9%, LmPK inh -0.7%, NS1 function inh 7.0% and RE007 growth inh 6.9%.
CCOc1ccc(CCNC(=O)CS(=O)Cc2nc(-c3ccc(OC)c(OC)c3)oc2C)cc1OCC (stereo not drawn) was read as Sm TGR block 50.1µM*, TbPYK inhibitor -8.7%, LmPK inh 1.2%, NS1 function inh -5.9% and RE007 growth inh -23.7%.
`CCOCc1cc(CN2CCN(c3ccccc3OC)CC2)c(O)c2ncccc12` gave Sm TGR block inconclusive and TbPYK inhibitor -2.6%.
For Cn1cccc1C(=O)NC(=O)COC(=O)c1ccc(S(C)(=O)=O)cc1 the results were TbPYK inhibitor 7.6% and RE007 growth inh 12.8%.
Cc1ccc(-n2c(=O)[nH]c3c(C(N)=O)nc(CC(C)C)nc32)cc1 was read as Sm TGR block 1.3%, TbPYK inhibitor 0.9%, FBPA Giardia inh 5.5%, LmPK inh 3.4%, NS1 function inh 4.1% and RE007 growth inh 18.2%.
For COc1ccc(O[C@H]2C=C[C@@H](c3ccccc3)O[C@H]2COC(=O)CC/C(C)=N\O[C@@H](C)CN2CCCCc3nc(C)c(C)cc32)cc1 the results were FBPA Giardia inh -0.4%[12.9 µM].
`CC(C)COCc1ccc(O)c2ncccc12` gave Sm TGR block 15.8µM*, TbPYK inhibitor 2.7%, FBPA Giardia inh inconclusive, LmPK inh 5.6%, NS1 function inh -35.6% and RE007 growth inh inconclusive.
For CCOC(=O)/C(=C/c1ccccc1)NC(=O)c1ccco1 the results were Sm TGR block 14.1%, TbPYK inhibitor -6.4%, FBPA Giardia inh 2.1%, LmPK inh 0.6%, NS1 function inh 15.0% and RE007 growth inh -3.8%.
`O=C(Nc1cc2ccccc2oc1=O)c1ccccc1` gave Sm TGR block 23.3%, TbPYK inhibitor -16.0%, FBPA Giardia inh 6.2%, LmPK inh 4.47µM* and RE007 growth inh -4.3%.
For CCOc1ccc(CCNC(=O)CCS(=O)(=O)c2ccc(C)cc2)cc1OCC the results were Sm TGR block 31.6µM*, TbPYK inhibitor 3.7%, FBPA Giardia inh 3.4%, LmPK inh -0.3%, NS1 function inh -3.7% and RE007 growth inh -6.4%.
Screening COc1ccc(-c2nc3oc4cc(OC)ccc4c(=O)c3c(=O)n2Cc2ccco2)cc1 returned Sm TGR block 20µM*, TbPYK inhibitor 0.5%, FBPA Giardia inh 3.5%, LmPK inh -2.2%, NS1 function inh -86.3% and RE007 growth inh -17.8%.
Screening Cc1ccc(-n2ncc(C(=O)N3CCc4ccccc4C3)c2NC(=O)c2ccco2)cc1C returned Sm TGR block 31.6µM*, TbPYK inhibitor -5.8%, FBPA Giardia inh inconclusive, LmPK inh 3.2%, NS1 function inh 6.0% and RE007 growth inh 2.2%.
CCOC(=O)Cc1ccc(NC(=O)Nc2ccccc2OCc2cc(=O)n3ccccc3n2)cc1 was read as Sm TGR block 8.5% and TbPYK inhibitor -2.3%.
Cc1cccc(-c2noc(CN(C3CCCCC3)S(=O)(=O)c3ccc(F)cc3)n2)c1 was read as Sm TGR block 1.1% and TbPYK inhibitor -1.7%.
Nc1sc2c(c1C(=O)NC1CCS(=O)(=O)C1)CCCC2 (stereo not drawn) was read as Sm TGR block 22.4µM*, TbPYK inhibitor inconclusive, FBPA Giardia inh inconclusive, LmPK inh -2.6%, NS1 function inh -30.2% and RE007 growth inh 0.3%.
Screening Cc1ccc(C(=O)C[n+]2cc(Br)cc(Br)c2)cc1[N+](=O)[O-] returned Sm TGR block 31.6µM*, TbPYK inhibitor -1.0%, FBPA Giardia inh -1.3%, LmPK inh -3.0%, NS1 function inh inconclusive and RE007 growth inh -18.0%.
